From ChEMBL document CHEMBL3988442, “University of Dundee, Small-Polar-MMV Screening Library” (2021) come the findings set out here.

Structures are written as SMILES. For some assays here: Entries with a potency or affinity are not part of this list.

Holding throughout (parameters): scale not given: direction of the effect not stated beside the values
For experiment [1], the target named is Protein translocase subunit SecA (Escherichia coli (strain K12)) (UniProt P10408). Briefly: Assay to Identify E. coli SecA ATPase Inhibitors. It counts as functional. The following applies: 30 µM.
Experiment [2] deals with T1, Ubiquitin-activating enzyme e1, putative (Leishmania donovani (strain BPK282A1)) (UniProt E9BSI1).
T1 sequence (whole entry): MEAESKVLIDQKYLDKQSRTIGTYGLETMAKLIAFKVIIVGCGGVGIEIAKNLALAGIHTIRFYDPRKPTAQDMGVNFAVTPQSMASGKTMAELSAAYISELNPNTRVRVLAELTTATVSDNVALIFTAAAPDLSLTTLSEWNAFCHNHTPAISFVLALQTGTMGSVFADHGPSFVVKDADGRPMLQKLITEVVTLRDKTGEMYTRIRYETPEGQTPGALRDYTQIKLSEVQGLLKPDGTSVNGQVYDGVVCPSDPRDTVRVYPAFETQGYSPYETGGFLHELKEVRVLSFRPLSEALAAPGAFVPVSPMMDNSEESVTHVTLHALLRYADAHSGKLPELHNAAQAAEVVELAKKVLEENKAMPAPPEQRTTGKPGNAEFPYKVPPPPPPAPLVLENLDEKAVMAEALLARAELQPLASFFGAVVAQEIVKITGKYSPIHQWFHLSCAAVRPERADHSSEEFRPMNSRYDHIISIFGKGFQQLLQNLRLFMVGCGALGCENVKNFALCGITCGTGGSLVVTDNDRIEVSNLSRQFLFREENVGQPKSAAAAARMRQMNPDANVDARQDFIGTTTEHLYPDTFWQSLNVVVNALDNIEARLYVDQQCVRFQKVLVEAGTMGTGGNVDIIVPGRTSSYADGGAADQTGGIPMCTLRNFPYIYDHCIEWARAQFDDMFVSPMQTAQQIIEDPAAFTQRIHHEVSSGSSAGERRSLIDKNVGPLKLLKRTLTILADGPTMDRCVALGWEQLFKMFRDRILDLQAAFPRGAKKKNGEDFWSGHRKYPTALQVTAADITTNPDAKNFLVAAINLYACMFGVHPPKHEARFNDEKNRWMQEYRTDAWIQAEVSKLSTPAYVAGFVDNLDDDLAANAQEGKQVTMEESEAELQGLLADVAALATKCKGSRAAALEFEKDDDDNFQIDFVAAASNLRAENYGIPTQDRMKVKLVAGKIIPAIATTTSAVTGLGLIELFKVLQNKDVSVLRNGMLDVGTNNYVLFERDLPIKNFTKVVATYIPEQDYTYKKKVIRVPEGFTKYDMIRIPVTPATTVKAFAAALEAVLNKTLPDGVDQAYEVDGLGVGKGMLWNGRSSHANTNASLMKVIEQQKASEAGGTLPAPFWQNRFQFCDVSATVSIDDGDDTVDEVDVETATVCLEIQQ
Briefly: Leishmania donovani Ubiquitin Activating Enzyme (LdE1). The settings on record: 30 µM. The experiment is classed as functional.

For experiment [3], the target named is AMP-activated protein kinase, AMPK (Homo sapiens) (UniProt P54646+O43741+P54619+Q9UGJ0+Q9Y478+Q13131+Q9UGI9). Briefly: AMP-dependent Kinase enzyme assay. An in vitro enzyme assay that detects ADP turnover that is directly proportional to AMPK activity. This uses naive AMPK that is activated during the assay with MK-8722. It counts as functional. The following applies: 30 µM.

The target in experiment [4] is Sialic acid-binding Ig-like lectin 9 (Homo sapiens) (UniProt Q9Y336). Briefly: Hs-Siglec9 ALPHAscreen SOP 20170721. The settings on record: 10 µM. Background: Alpha assays give light when donor and acceptor beads are brought close together.
In the next experiment the test system is Trypanosoma cruzi. Briefly: Trypanosoma cruzi phosphomannomutase and mannose-1-phosphate guanylyltransferase assay. The experiment is classed as functional. The following applies: 10 µM.
The target in experiment [5] is T2, Arginase-2, mitochondrial (Homo sapiens) (UniProt P78540).
T2 sequence (whole entry): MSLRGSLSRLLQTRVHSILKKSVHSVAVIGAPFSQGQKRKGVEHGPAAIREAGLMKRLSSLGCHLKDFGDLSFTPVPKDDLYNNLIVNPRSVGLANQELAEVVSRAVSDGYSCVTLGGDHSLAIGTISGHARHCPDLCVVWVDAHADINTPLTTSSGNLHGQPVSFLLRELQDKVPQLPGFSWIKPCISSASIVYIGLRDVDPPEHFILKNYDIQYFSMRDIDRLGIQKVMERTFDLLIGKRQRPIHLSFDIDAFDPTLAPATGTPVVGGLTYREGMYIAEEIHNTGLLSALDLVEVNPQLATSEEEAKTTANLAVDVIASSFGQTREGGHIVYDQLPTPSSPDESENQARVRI
Briefly: in vitro enzyme assay to detect the production of urea directly proportional to the activity of Arginase II. Also: in the data most compounds retested in dose-response had high values. The following applies: 33.3 µM. The experiment is classed as functional.

Experiment [6] concerns the target T3, Proteasome subunit beta (Trypanosoma cruzi) (UniProt O96673).
T3 sequence (whole entry): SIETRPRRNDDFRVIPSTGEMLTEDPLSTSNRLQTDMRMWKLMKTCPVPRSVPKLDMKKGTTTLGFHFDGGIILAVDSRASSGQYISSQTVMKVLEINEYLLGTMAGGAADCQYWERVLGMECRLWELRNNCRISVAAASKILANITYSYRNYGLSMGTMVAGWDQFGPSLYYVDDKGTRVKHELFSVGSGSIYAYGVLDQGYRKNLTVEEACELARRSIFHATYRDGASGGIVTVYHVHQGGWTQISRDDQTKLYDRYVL
Briefly: Trypanosoma cruzi proteasome chymotrypsin-like activity (TcProtChymo) assay. Also: in the data most compounds retested in dose-response had high values. The following applies: 9.37 µM. The experiment is classed as functional.

A further experiment is filed under the species Homo sapiens. Briefly: To identify inhibition of the IFN signalling (Jak-Stat) pathway via expression of an eGFP reporter gene under the control of an IFN-stimulated response element (ISRE) containing MxA promoter. The experiment is classed as functional. The settings on record: 30 µM. Background: A reporter such as luciferase makes a cellular process visible.

For experiment [7], the target named is T4, Tyrosyl-tRNA synthetase, putative (Trypanosoma cruzi (strain CL Brener)) (UniProt Q4DSP6).
T4 sequence (whole entry): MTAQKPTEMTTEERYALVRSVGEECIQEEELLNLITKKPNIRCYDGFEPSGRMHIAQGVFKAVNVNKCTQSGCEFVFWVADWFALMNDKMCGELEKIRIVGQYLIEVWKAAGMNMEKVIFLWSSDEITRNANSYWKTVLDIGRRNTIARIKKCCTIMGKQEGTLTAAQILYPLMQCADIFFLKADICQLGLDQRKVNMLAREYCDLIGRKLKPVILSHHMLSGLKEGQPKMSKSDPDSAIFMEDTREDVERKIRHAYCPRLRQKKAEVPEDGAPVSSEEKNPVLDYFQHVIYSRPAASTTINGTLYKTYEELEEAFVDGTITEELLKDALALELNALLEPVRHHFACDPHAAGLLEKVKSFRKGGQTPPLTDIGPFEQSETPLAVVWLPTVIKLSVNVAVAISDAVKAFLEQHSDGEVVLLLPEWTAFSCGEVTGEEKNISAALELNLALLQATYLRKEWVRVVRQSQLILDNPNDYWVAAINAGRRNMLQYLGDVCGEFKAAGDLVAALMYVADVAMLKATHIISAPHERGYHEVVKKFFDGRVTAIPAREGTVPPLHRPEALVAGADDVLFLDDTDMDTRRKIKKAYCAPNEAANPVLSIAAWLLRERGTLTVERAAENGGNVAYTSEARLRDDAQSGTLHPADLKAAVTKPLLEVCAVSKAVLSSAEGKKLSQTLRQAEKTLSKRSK
Briefly: Trypanosoma cruzi tyrosyl tRNA synthetase (TcYRS) _High Tyrosine SOP. Also: in the data most compounds retested in dose-response had high values. The following applies: 30 µM. The experiment is classed as functional.

Experiment [8] deals with T4, Tyrosyl-tRNA synthetase, putative (Trypanosoma cruzi (strain CL Brener)). Briefly: Trypanosoma cruzi tyrosyl tRNA synthetase (TcYRS) SOP. It counts as functional. The following applies: 30 µM.
Experiment [9] concerns the target Chromo domain-containing protein 1 (Saccharomyces cerevisiae (strain ATCC 204508 / S288c) (Baker's yeast)) (UniProt P32657). Briefly: ScCHD-1 Enzyme Inhibition Assay. Also: in the data most compounds retested in dose-response had high values. The experiment is classed as functional. The settings on record: 30 µM.

Chain of Protein translocase subunit SecA (Escherichia coli (strain K12)) (P10408 whole entry): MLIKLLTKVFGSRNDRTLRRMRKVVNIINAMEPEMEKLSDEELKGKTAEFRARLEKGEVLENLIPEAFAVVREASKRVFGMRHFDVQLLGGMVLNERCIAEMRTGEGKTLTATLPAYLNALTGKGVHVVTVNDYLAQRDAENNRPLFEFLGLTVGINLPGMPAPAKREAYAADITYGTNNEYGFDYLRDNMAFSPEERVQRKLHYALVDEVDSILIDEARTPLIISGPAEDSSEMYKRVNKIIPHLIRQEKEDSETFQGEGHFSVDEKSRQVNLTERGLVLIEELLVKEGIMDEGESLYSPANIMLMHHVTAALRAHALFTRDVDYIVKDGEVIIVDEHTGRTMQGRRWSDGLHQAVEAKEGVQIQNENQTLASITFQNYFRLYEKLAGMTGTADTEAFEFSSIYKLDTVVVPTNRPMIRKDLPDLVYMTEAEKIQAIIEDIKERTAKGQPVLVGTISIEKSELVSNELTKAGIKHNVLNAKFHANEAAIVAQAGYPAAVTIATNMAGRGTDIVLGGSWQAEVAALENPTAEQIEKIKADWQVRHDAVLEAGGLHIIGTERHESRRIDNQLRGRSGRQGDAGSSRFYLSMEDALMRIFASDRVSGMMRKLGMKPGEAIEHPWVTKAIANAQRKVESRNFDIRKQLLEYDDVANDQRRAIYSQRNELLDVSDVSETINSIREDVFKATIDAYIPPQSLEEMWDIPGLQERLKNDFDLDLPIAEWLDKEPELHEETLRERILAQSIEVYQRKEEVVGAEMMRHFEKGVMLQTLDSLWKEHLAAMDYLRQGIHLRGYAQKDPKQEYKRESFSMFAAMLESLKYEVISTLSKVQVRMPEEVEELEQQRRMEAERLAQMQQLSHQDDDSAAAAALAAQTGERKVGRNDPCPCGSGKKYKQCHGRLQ
Chain of Chromo domain-containing protein 1 (Saccharomyces cerevisiae (strain ATCC 204508 / S288c) (Baker's yeast)) (P32657 whole entry, the tested form may be a part): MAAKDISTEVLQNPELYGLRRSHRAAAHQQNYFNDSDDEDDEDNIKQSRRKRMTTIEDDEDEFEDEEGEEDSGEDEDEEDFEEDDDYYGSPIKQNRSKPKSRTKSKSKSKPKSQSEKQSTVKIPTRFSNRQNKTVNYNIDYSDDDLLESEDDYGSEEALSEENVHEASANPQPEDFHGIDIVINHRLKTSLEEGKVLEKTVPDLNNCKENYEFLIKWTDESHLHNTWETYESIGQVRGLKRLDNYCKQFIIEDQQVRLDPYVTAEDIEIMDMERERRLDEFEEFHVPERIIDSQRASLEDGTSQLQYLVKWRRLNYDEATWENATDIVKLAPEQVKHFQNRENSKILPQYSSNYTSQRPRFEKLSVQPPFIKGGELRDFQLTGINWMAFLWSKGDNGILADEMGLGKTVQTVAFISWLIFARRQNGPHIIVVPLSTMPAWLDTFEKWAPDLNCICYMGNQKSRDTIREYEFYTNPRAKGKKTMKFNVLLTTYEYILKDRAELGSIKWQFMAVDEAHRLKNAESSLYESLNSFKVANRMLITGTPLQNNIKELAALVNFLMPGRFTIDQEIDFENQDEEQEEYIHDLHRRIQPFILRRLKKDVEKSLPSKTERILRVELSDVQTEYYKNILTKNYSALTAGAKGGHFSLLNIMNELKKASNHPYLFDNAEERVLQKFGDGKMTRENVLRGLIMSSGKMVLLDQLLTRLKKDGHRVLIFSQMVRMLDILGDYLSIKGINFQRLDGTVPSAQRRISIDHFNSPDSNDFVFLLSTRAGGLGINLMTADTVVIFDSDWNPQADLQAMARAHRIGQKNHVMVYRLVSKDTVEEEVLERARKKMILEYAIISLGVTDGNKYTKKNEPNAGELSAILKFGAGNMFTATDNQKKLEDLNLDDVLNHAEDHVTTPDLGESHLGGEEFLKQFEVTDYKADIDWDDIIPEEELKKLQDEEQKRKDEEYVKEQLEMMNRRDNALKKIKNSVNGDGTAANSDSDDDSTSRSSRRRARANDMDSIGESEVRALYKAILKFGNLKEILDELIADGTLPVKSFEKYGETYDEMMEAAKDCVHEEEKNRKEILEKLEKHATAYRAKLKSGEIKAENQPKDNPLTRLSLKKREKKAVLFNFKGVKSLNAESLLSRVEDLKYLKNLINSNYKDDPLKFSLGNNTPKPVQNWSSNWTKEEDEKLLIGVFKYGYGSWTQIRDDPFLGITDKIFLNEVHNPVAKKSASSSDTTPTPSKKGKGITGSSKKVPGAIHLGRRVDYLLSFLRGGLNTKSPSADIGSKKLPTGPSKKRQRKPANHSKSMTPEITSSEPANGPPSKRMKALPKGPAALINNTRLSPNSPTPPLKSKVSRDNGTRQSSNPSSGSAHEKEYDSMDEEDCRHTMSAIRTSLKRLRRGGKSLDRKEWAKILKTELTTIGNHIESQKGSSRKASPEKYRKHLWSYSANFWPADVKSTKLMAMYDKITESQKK
Chain of Sialic acid-binding Ig-like lectin 9 (Homo sapiens) (Q9Y336 whole entry): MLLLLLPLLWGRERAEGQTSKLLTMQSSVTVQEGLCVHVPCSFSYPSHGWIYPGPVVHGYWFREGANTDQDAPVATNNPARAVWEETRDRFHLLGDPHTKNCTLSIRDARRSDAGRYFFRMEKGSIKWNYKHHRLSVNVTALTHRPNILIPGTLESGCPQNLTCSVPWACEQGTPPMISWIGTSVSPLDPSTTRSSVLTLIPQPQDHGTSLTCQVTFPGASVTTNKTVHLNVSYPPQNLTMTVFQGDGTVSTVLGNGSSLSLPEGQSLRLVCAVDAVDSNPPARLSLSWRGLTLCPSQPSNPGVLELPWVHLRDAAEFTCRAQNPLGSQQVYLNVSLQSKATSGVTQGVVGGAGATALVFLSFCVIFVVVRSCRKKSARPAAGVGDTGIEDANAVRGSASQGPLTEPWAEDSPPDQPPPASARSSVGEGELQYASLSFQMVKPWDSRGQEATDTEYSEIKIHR

Take `CN1C(=O)C(c2cccnc2)CC12CCN(C(=O)c1cccn1C)CC2` (stereo not given): the Percent Effect in experiment [1] is -1.55%; in experiment [2], 0%; in [3], -0.439%; in [4], 0.0913%; in the experiment on Trypanosoma cruzi, 0%; in experiment [5] it was 4.48%. The Percent Effect is 6.67% in experiment [6]; -2.67% in the experiment filed under Homo sapiens; -3.12% in experiment [7]; -2.5% in experiment [8]; -4.59% in experiment [9].

Consider `CC(COc1ccc(F)cc1F)NC(=O)NCCN1CCOCC1` (stereo not given), for which the Percent Effect in experiment [1] is -3.66%; in experiment [2], 10.5%; in experiment [3] it was 7.15%; in experiment [4] it was -1.15%; in the experiment with Trypanosoma cruzi it was 4.77%; in [5], -5.92%. For the same compound, the Percent Effect in experiment [6] is 16%; in the experiment filed under Homo sapiens, -26.7%; in experiment [7], 1.06%; in experiment [8], 13%; in experiment [9], -2.74%.

`CC1CCCCN1CCNC(=O)c1ccn(-c2ccc(F)cc2)n1` (stereo not given): the Percent Effect is -2.64% in [1]; 18.9% in [2]; 3.92% in experiment [3]; 3.77% in experiment [4]; 6.51% in the experiment with Trypanosoma cruzi; -16% in experiment [5]. The Percent Effect is 18.9% in experiment [6]; 6.78% in the experiment listed under Homo sapiens; -26.1% in [7]; 23.5% in experiment [8]; -19.6% in experiment [9].

For the compound `Cc1cc(C)cc(-c2ccc(CC3(C(=O)O)CCOCC3)cc2)c1`, the Percent Effect in [1] was -8.77%; in [2], -4.05%; in experiment [3] it was 12.1%; in [4] it was -1.64%; in the experiment on Trypanosoma cruzi it was -3.95%; in [5] it was -3.48%. Moreover, the Percent Effect in experiment [6] is 1.25%; in the experiment listed under Homo sapiens, 18%; in experiment [7], -20.4%; in experiment [8], -37.7%; in experiment [9], -2.15%.

As to `COCCN(Cc1ccc(F)cc1Cl)C(=O)c1ccc(=O)[nH]n1`, the Percent Effect was -4.94% in experiment [1]; 6.94% in experiment [2]; -10.2% in [3]; 29.6% in [4]; 4.37% with Trypanosoma cruzi; 6.18% in experiment [5]. Further, the Percent Effect was 10.3% in [6]; -2.22% in the experiment listed under Homo sapiens; 2.1% in [7]; 5.13% in [8]; -5.81% in experiment [9].

On to `O=C(Cn1ccnc1)N1C[C@@H]2CC[C@H](Oc3ccccc3Cl)[C@@H]2C1`, for which the Percent Effect is -7.33% in experiment [1]; -4.05% in experiment [2]; 13.2% in experiment [3]; 1.9% in [4]; 0.198% in the experiment on Trypanosoma cruzi; -3.94% in [5]. Besides, the Percent Effect in [6] is -1.09%; in the experiment listed under Homo sapiens it was 31.6%; in experiment [7], 0%; in [8], -1.3%; in [9], 1.94%.

For `Cc1cnc2n(c1=O)CC(C(=O)Nc1ccccc1Cl)CS2` (stereo not given), the Percent Effect in experiment [1] is -2.2%; in experiment [2] it was -2.74%; in experiment [3] it was -2.72%; in [4], 0.622%; in the experiment on Trypanosoma cruzi, -2.94%; in experiment [5], -1.36%. In addition, the Percent Effect is 5.68% in [6]; -7.02% in the experiment filed under Homo sapiens; 1.07% in [7]; 0% in experiment [8]; -1.89% in experiment [9].

Consider `O=C(NCc1cccnc1-n1cccn1)C1CC(=O)N(CC2CC2)C1` (stereo not given), for which the Percent Effect was 1.42% in experiment [1]; -2.6% in [2]; 12.9% in experiment [3]; -3.81% in experiment [4]; -3.43% in the experiment with Trypanosoma cruzi; 7.37% in experiment [5]. The Percent Effect was 2.99% in [6]; 18.6% in the experiment filed under Homo sapiens; -0.952% in [7]; -2.35% in experiment [8]; -13.5% in [9].

As for `CSc1ncccc1C(=O)NCc1ccc(CS(=O)(=O)NC(C)C)cc1`, the Percent Effect in experiment [1] was -2.86%; in experiment [2], 13.9%; in experiment [3], 2.75%; in experiment [4], -0.901%; in the experiment on Trypanosoma cruzi, -1.74%; in experiment [5] it was 3.23%. The Percent Effect in experiment [6] is 15.4%; in the experiment filed under Homo sapiens, 21.4%; in experiment [7] it was 2.08%; in experiment [8] it was 2.53%; in experiment [9], -26.4%.

For the compound `COc1ccccc1CC(=O)N1CCC(NCc2cc[nH]c2)CC1`, the Percent Effect in [1] is -0.99%; in experiment [2] it was 18.9%; in experiment [3], -7.09%; in [4], -3.31%; with Trypanosoma cruzi it was 4.92%; in experiment [5], 5.36%. For the same compound, the Percent Effect in [6] was 16.3%; in the experiment listed under Homo sapiens, 5.88%; in [7], 11.9%; in [8], 23.2%; in [9], -7.56%.
